# Data reported in PubChem BioAssay AID1159580 (chemical genetic matrix, 2015).
# Out of some 5,500 compounds screened, about 2,000 (36%) were called active. Inconclusive results (about 18%) are left out. Some of the results follow. Unmarked numbers belong to inactive results. Cut-off read from the data, not from the text of the source: active = normalized growth mostly below about 0.91 (no sharp cut-off); inconclusive = no clear call, values can overlap the other calls; inactive = mostly above about 0.92.
# Test: chemical genetic growth profiling, strain panel (AID 1159580);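 note: tested at 20 µM; growth read once vehicle control cultures reached saturation at 30 °C; 1 = growth at the plate median or of vehicle wells; lower values mean less growth of the strain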
# Conditions: S. cerevisiae deletion strains, growth OD
# [1] = locus YAL040C, strain CLN3, active compounds read low
# [2] = locus YER002W, strain NOP16, active compounds read low
# [3] = locus YGR229C, strain SMI1, active compounds read low
# [4] = locus YMR263W, strain SAP30, active compounds read low
# [5] = locus YNL128W, strain TEP1, active compounds read low
# [6] = locus YNL153C, strain GIM3, active compounds read low
# [7] = locus YNL175C, strain NOP13, active compounds read low
# [8] = locus YNL197C, strain WHI3, active compounds read low
# [9] = locus YNL224C, strain SQS1, active compounds read low
# [10] = locus YOR083W, strain WHI5 (second series), active compounds read low
# [11] = locus YCL061C, strain MRC1 (second series), active compounds read low
# [12] = locus YDR363W, strain ESC2, active compounds read low
# [13] = locus YMR307W, strain GAS1, active compounds read low
# [14] = locus YPL055C, strain LGE1, active compounds read low
# [15] = locus YPL241C, strain CIN2, active compounds read low
smiles,measurement,setting,value
NC(N)=NCCC[C@H](N)C(=O)O,normalized growth,[1],1.09
same,normalized growth,[2],1.01
same,normalized growth,"locus YGR078C, strain PAC10, active compounds read low",0.987
same,normalized growth,[3],0.98
same,normalized growth,[4],1.01
same,normalized growth,[5],0.986
same,normalized growth,[6],1.01
same,normalized growth,[7],0.981
same,normalized growth,[8],0.989
same,normalized growth,[9],0.999
same,normalized growth,"locus YNL322C, strain KRE1, active compounds read low",0.984
same,normalized growth,[10],0.975
CCCCC#Cc1nc(N)c2ncn([C@@H]3O[C@H](C(=O)NCC)[C@@H](O)[C@H]3O)c2n1,normalized growth,[1],0.949
same,normalized growth,[11],0.996
same,normalized growth,[12],1
same,normalized growth,[2],1
same,normalized growth,[4],0.996
same,normalized growth,[13],1.01
same,normalized growth,[6],1.19
same,normalized growth,[7],0.98
same,normalized growth,[8],0.982
same,normalized growth,[9],1.01
same,normalized growth,[10],0.982
same,normalized growth,[14],0.991
same,normalized growth,[15],0.994
COc1nc(C)nc(Cl)c1NC1=NCCN1,normalized growth,"locus YAL013W, strain DEP1, active compounds read low",1.01
same,normalized growth,[1],0.999
same,normalized growth,[11],0.999
same,normalized growth,"locus YDR150W, strain NUM1, active compounds read low",0.996
same,normalized growth,[12],1.01
same,normalized growth,[2],0.987
same,normalized growth,[3],1.01
same,normalized growth,"locus YJR075W, strain HOC1, active compounds read low",0.99
same,normalized growth,[4],0.998
same,normalized growth,[13],1.01
same,normalized growth,[5],1.01
same,normalized growth,[7],1
same,normalized growth,[8],1
same,normalized growth,[9],1.01
same,normalized growth,[10],1.01
same,normalized growth,[14],0.998
same,normalized growth,[15],0.997
Cc1c(C(=S)Nc2ccccc2)sc2ccccc12,normalized growth,"locus YAR019C, strain CDC15, active compounds read low",0.943
same,normalized growth,"locus YBL105C, strain PKC1, active compounds read low",0.958
same,normalized growth,"locus YBR135W, strain CKS1, active compounds read low",0.935
same,normalized growth,"locus YBR136W, strain MEC1, active compounds read low",0.947
same,normalized growth,"locus YBR160W, strain CDC28, active compounds read low",0.948
same,normalized growth,"locus YDL017W, strain CDC7, active compounds read low",0.964
same,normalized growth,"locus YDL028C, strain MPS1, active compounds read low",0.953
same,normalized growth,"locus YDL101C, strain DUN1, active compounds read low",0.961
same,normalized growth,"locus YDL108W, strain KIN28, active compounds read low",0.946
same,normalized growth,"locus YDL132W, strain cdc53, active compounds read low",0.967
same,normalized growth,"locus YDL214C, strain PRR2, active compounds read low",0.881
same,normalized growth,"locus YDR052C, strain DBF4, active compounds read low",0.959
same,normalized growth,"locus YDR054C, strain cdc34, active compounds read low",0.938
same,normalized growth,"locus YDR226W, strain ADK1, active compounds read low",0.941
same,normalized growth,"locus YDR477W, strain SNF1, active compounds read low",0.887
same,normalized growth,"locus YER123W, strain YCK3, active compounds read low",0.882
same,normalized growth,"locus YER133W, strain GLC7, active compounds read low",0.865
same,normalized growth,"locus YFL009W, strain cdc4, active compounds read low",0.943
same,normalized growth,"locus YFL029C, strain CAK1, active compounds read low",0.941
same,normalized growth,"locus YFR003C, strain YPI1, active compounds read low",0.949
same,normalized growth,"locus YFR019W, strain FAB1, active compounds read low",0.948
same,normalized growth,"locus YFR028C, strain CDC14, active compounds read low",0.969
same,normalized growth,"locus YGR040W, strain KSS1, active compounds read low",0.867
same,normalized growth,"locus YGR052W, strain FMP48, active compounds read low",0.968
same,normalized growth,"locus YGR092W, strain DBF2, active compounds read low",0.728
same,normalized growth,"locus YHR030C, strain SLT2, active compounds read low",0.809 (active)
same,normalized growth,"locus YHR079C, strain IRE1, active compounds read low",0.816
same,normalized growth,"locus YHR082C, strain KSP1, active compounds read low",0.863
same,normalized growth,"locus YHR205W, strain SCH9, active compounds read low",0.861
same,normalized growth,"locus YIL147C, strain SLN1, active compounds read low",0.951
same,normalized growth,"locus YJL095W, strain BCK1, active compounds read low",0.886
same,normalized growth,"locus YJL128C, strain PBS2, active compounds read low",0.95
same,normalized growth,"locus YJL157C, strain FAR1, active compounds read low",0.863
same,normalized growth,"locus YJR016C, strain ILV3, active compounds read low",0.946
same,normalized growth,"locus YJR066W, strain TOR1 (second series), active compounds read low",0.818
same,normalized growth,"locus YJR066W, strain TOR1, active compounds read low",0.899
same,normalized growth,"locus YKL048C, strain ELM1, active compounds read low",0.933
same,normalized growth,"locus YKL067W, strain YNK1, active compounds read low",0.884
same,normalized growth,"locus YKL101W, strain HSL1, active compounds read low",0.917
same,normalized growth,"locus YKL193C, strain SDS22, active compounds read low",0.94
same,normalized growth,"locus YKL203C, strain TOR2, active compounds read low",0.925
same,normalized growth,"locus YLR113W, strain HOG1, active compounds read low",0.915
same,normalized growth,"locus YLR133W, strain CKI1, active compounds read low",0.888
same,normalized growth,"locus YLR403W, strain SFP1, active compounds read low",0.81
same,normalized growth,"locus YML070W, strain DAK1, active compounds read low",0.865
same,normalized growth,"locus YMR001C, strain CDC5, active compounds read low",0.938
same,normalized growth,"locus YMR205C, strain PFK2 (second series), active compounds read low",0.879
same,normalized growth,"locus YMR277W, strain FCP1, active compounds read low",0.939
same,normalized growth,"locus YNL006W, strain LST8, active compounds read low",0.951
same,normalized growth,"locus YNL020C, strain ARK1, active compounds read low",0.875
same,normalized growth,"locus YNL161W, strain CBK1, active compounds read low",0.954
same,normalized growth,"locus YNL183C, strain NPR1, active compounds read low",0.863
same,normalized growth,"locus YNL207W, strain RIO2, active compounds read low",0.946
same,normalized growth,"locus YNL222W, strain SSU72, active compounds read low",0.941
same,normalized growth,"locus YNL307C, strain MCK1 (second series), active compounds read low",0.842
same,normalized growth,"locus YOL078W, strain AVO1, active compounds read low",0.934
same,normalized growth,"locus YOL136C, strain PFK27, active compounds read low",0.859
same,normalized growth,"locus YOR061W, strain CKA2, active compounds read low",0.854
same,normalized growth,"locus YOR119C, strain RIO1, active compounds read low",0.965
same,normalized growth,"locus YOR231W, strain MKK1, active compounds read low",0.879
same,normalized growth,"locus YOR329C, strain SCD5, active compounds read low",0.958
same,normalized growth,"locus YPL031C, strain PHO85, active compounds read low",0.862
same,normalized growth,"locus YPL153C, strain RAD53, active compounds read low",0.847
same,normalized growth,"locus YPL204W, strain HRR25, active compounds read low",0.828
same,normalized growth,"locus YPL209C, strain IPL1, active compounds read low",0.95
same,normalized growth,"locus YPL256C, strain CLN2, active compounds read low",0.899
same,normalized growth,"locus YPR025C, strain CCL1, active compounds read low",0.945
same,normalized growth,"locus YPR106W, strain ISR1, active compounds read low",0.951
same,normalized growth,"locus YPR111W, strain DBF20, active compounds read low",0.99
same,normalized growth,"strain NNK1, active compounds read low",0.949
same,normalized growth,"strain TSCII, active compounds read low",0.941
